miR-122 sensor – miR-122 Renilla sensor signal increase in Huh7, primary screen, miR-122 inhibitor project, cell-based, single point, plate reader | activation (reporter increase), % at 12.5 µM | 340,000 tested, 0.3% active | Huh7 miR-122 Renilla luciferase sensor, 48 h; neutral wells = 0, positive control = 100 | AID 602342, 2012;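 active means mean replicate activation score at least 90 and every replicate individually at or above 90; inconclusive means only one of the two criteria met; inactive means neither criterion met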;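 further: higher luciferase means less miR-122 activity so hits act as miR-122 inhibitors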
C2C12 statin – suppressors of statin myotoxicity in C2C12 myotubes, primary screen, cell-based, single point, plate reader | C2C12 myotubes + simvastatin, ATP luminescence, 48 h; scaled: DMSO 0, geranylgeraniol control 100 | rescue of ATP level, % at 7.49 µM | 330,000 tested, 0.78% active | AID 602340, 2012;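 active means mean ATP rescue above about 67%, or every replicate alone reaching that limit, limit read from the data, passing the limit was not always enough; inconclusive means no clear call, values can overlap the other calls; inactive means mean under the limit and some replicate under it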;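 further: myotubes were challenged with 10 µM simvastatin during compound exposure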
NSD2 HMT inh – NSD2 histone methyltransferase inhibitors, primary screen, biochemical, AlphaScreen, single concentration, set 2; NSD2 peptide methylation, 120 min; Histone-lysine N-methyltransferase NSD2 (Homo sapiens), O96028; inhibition, % at 12.5 µM; AID 743445, 2014; 310,000 tested, 0.54% active; in the data active means inhibition above about 50%
PglD inh – C. jejuni PglD acetyltransferase inhibitors, primary screen, biochemical, DTNB colorimetric, single point | purified PglD enzyme, DTNB colorimetric CoA detection | inhibition, % at 12.5 µM | 360,000 tested, 0.098% active | AID 602405, 2012; in the data active means inhibition above about 16%, passing the limit was not always enough; inconclusive means no clear call, values can overlap the other calls
Active calls of the source: *; ! = not confirmed by another sample; [ ] = remark or other dose. An excerpt weighted towards active compounds, which were near 1.2% of everything screened.

How did CCOC(=O)Nc1cc(NC(=O)OCC)c(C)nc1C do in these assays?
NSD2 HMT inh: 1.8

What do the screens show for `COc1cccc(NC(=O)N(C)C[C@H]2Oc3ncc(C#Cc4ccncc4)cc3C(=O)N([C@H](C)CO)C[C@H]2C)c1`?
miR-122 sensor: -13.5[16.7 µM]; C2C12 statin: 30.5; PglD inh: 10.1

What do the screens show for `Cc1ccc(S(=O)(=O)N[C@@H](C)CO)cc1`?
NSD2 HMT inh: -3.6

What do the screens show for `COC(=O)CSc1nc(C2CC2)cc(C(F)(F)F)c1C#N`?
miR-122 sensor: 3.8; C2C12 statin: 99.0*; NSD2 HMT inh: -14.3; PglD inh: -0.4

Results for CC(=O)Oc1cc(OC(C)=O)c2c(C)cc(=O)oc2c1 ?
miR-122 sensor: 2.4; C2C12 statin: 97.3*; NSD2 HMT inh: 1.6; PglD inh: 8.1

Results for OCC[C@H]1C[C@@H](O)[C@H](O)[C@@]2(Cc3ccccc3O2)O1 ?
miR-122 sensor: -7.5; C2C12 statin: 118.1*; PglD inh: -0.3

Results for COc1ccc(S(=O)(=O)N2c3cc(C)ccc3OCC2C(C)(C)C)cc1 (configuration not stated) ?
miR-122 sensor: 151.4*; C2C12 statin: -51.4; NSD2 HMT inh: -1.0; PglD inh: 3.0

What do the screens show for `C[C@H](O)C#Cc1cnc2c(c1)C(=O)N([C@@H](C)CO)C[C@H](C)[C@H](CN(C)C(=O)CC1CC1)O2`?
miR-122 sensor: -10.4[16.7 µM]; C2C12 statin: 9.1; PglD inh: -1.4

How did Cc1csc(NC(=O)CSc2nnc(CCNC(=O)c3cccs3)n2C)n1 do in these assays?
miR-122 sensor: -4.1; C2C12 statin: 98.2*; NSD2 HMT inh: -5.1; PglD inh: -3.0

Results for CN1C(=O)c2cc(NC(=O)Cc3cccs3)ccc2OC[C@@H]2O[C@@H](CC(=O)NCC3CCCCC3)CC[C@@H]21 ?
miR-122 sensor: 195.6*[16.7 µM]; C2C12 statin: 25.1; PglD inh: -1.1

How did COC(=O)C(C)Sc1nc2c(cnn2-c2ccc(C)cc2)c(=O)[nH]1 (configuration not stated) do in these assays?
miR-122 sensor: -4.7; C2C12 statin: 106.3*; PglD inh: -0.2

Results for Cc1ccc(OCc2nnc(SCC(=O)c3ccc(-c4ccccc4)cc3)n2Cc2ccco2)cc1 ?
NSD2 HMT inh: 5.8

Results for O=C1C(Oc2ccccc2)C(c2cccs2)N1Cc1ccc2c(c1)OCO2 (configuration not stated) ?
miR-122 sensor: 71.0; C2C12 statin: 4.1; NSD2 HMT inh: -3.3; PglD inh: 2.6

How did Cc1nnc(SCC(=O)NCc2ccccc2)n1-c1ccccc1 do in these assays?
miR-122 sensor: -1.7; C2C12 statin: 103.4*; NSD2 HMT inh: -0.1; PglD inh: -1.3

How did COc1ccc(S(=O)(=O)NC2CC3CCC2C3)cc1Cl (configuration not stated) do in these assays?
miR-122 sensor: 107.6*; C2C12 statin: -3.1; NSD2 HMT inh: -7.5; PglD inh: 3.2

What do the screens show for `COCCNC(=O)C[C@@H]1CC[C@@H]2[C@H](COc3ccc(NC(C)=O)cc3C(=O)N2C)O1`?
miR-122 sensor: 8.3[16.7 µM]; C2C12 statin: 9.4; PglD inh: -1.0

What do the screens show for `O=C(C[C@@H]1CC[C@@H]2[C@H](COC[C@@H](O)CN2Cc2ccc(Oc3ccccc3)cc2)O1)Nc1nccs1`?
miR-122 sensor: -12.1[16.7 µM]; C2C12 statin: 39.8; PglD inh: -0.1

Results for Cc1ccc(-c2ccc3c(c2)O[C@H](CN(C)C)[C@H](C)CN([C@@H](C)CO)S3(=O)=O)cc1 ?
miR-122 sensor: -6.2[16.7 µM]; C2C12 statin: 13.9; PglD inh: 0.6

How did COCCCNc1nc(-c2ccncc2)nc2ccccc12 do in these assays?
miR-122 sensor: -5.1; C2C12 statin: -14.2; NSD2 HMT inh: -2.2; PglD inh: 0.9

What do the screens show for `O=C(O)CC1S/C(=N\N=C2CCCCCCC2)N(c2ccccc2)C1=O` (configuration not stated)?
miR-122 sensor: -11.0; C2C12 statin: -3.4; NSD2 HMT inh: 5.5

Results for CCOc1cc2[nH]c(=S)n(CCOC)c(=O)c2cc1OCC ?
miR-122 sensor: 0.5; C2C12 statin: 110.7*; NSD2 HMT inh: 12.7; PglD inh: 7.5

How did C[C@@H]1CN([C@H](C)CO)C(=O)c2cc(NC(=O)Nc3ccc(C(F)(F)F)cc3)ccc2O[C@@H](C)CCCCO[C@H]1CN(C)C do in these assays?
miR-122 sensor: 6.0[16.7 µM]; C2C12 statin: -43.6

How did C[C@H](CO)N1C[C@H](C)[C@@H](CN(C)S(C)(=O)=O)Oc2cc(C#Cc3ccccc3)ccc2S1(=O)=O do in these assays?
miR-122 sensor: 130.2*[16.7 µM]; C2C12 statin: -13.8; PglD inh: -2.2

How did COc1cc(S(=O)(=O)Nc2ncccc2C)c(OC)cc1Cl do in these assays?
miR-122 sensor: 61.9; C2C12 statin: 121.1*; NSD2 HMT inh: -0.3; PglD inh: 2.2

How did CCC(=O)N1CCN(c2ccc(NC(=O)c3ccco3)cc2)CC1 do in these assays?
miR-122 sensor: -2.1; C2C12 statin: 94.8*; NSD2 HMT inh: -0.3; PglD inh: 2.3

Results for C[C@@H]1CN([C@H](C)CO)C(=O)Cc2cc(NC(=O)Cc3ccccc3)ccc2O[C@H]1CN(C)C(=O)Nc1ccccc1 ?
miR-122 sensor: 2.6[16.7 µM]; C2C12 statin: 22.6; PglD inh: 16.0

Results for Cc1cc(NCCCCO)n2c(nc3ccccc32)c1C#N ?
miR-122 sensor: -6.4; C2C12 statin: -22.4; NSD2 HMT inh: 0.5; PglD inh: -1.1

How did CC(=O)c1c(C(C)=O)c(C)n(Cc2ccc(Cl)cc2)c1C do in these assays?
miR-122 sensor: -17.2; C2C12 statin: 144.3*; NSD2 HMT inh: 5.4; PglD inh: 1.1

Results for COC(=O)C1=C(N)OC2=C(C(=O)CC(C)(C)C2)C1c1ccoc1 (configuration not stated) ?
miR-122 sensor: -7.2; C2C12 statin: 98.2*; NSD2 HMT inh: 1.0; PglD inh: -0.6

How did COc1ccc(Br)cc1S(=O)(=O)Nc1ncccc1C do in these assays?
NSD2 HMT inh: 2.1

Results for Cc1ccc(S(=O)(=O)NCc2ccncc2)cc1C ?
miR-122 sensor: 32.9; C2C12 statin: -7.9; NSD2 HMT inh: -1.6

Results for Cc1ccc(N2CCN(C(=O)c3ccccc3Br)CC2)c(C)c1 ?
miR-122 sensor: -1.4; C2C12 statin: 80.6*; NSD2 HMT inh: 0.4; PglD inh: -0.3

Screening data deposited in PubChem by Broad Institute.
